Measurements reported in PubChem BioAssay AID686979 (National Center for Advancing Translational Sciences (NCATS), 2013).
Where “and” joins values, the source holds several entries; their conditions need not be identical. Equal entries are not always repeated. Screen size: about 420,000 compounds; about 50,000 (12%) were called active. Roughly 26% stayed inconclusive and do not appear here. Calls come from the whole dose curve; as a rule, active = well fitted inhibition curve with a large enough effect; inconclusive = small, poorly fitted or top-dose-only effect; inactive = flat fitted curve, though single readings scatter. The list comes from a sample in which actives are over-represented; it also holds similar structures and randomly drawn compounds. Where a call stands in place of a potency, no number is given.

experiment: qHTS for Inhibitors of human tyrosyl-DNA phosphodiesterase 1 (TDP1): qHTS in cells in presence of CPT; settings: chicken DT40 Tdp1-/-;hTDP1 cells + 20 nM CPT, ATP luminescence, 48 h; series mostly up to 46.2 µM; note: nearly all actives have a fitted effect of over 55% in size
Summary of the method: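 Chicken DT40 Tdp1-/- cells complemented with human TDP1, 400 cells/well, exposed to compounds plus 20 nM camptothecin for at least 48 h at 37 C; viability read as ATP content by CellTiter-Glo luminescence.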
Potency is the fitted concentration of half-maximal effect.

SMILES	Potency	activity change, negative = growth inhibition
CCc1ccccc1OCC(=O)Nc1ccc2c(c1)OCCO2	inactive	–
Cc1ccc(C(=O)Nc2nc(N)n(-c3ccccc3)n2)cc1	inactive	–
CN1C(C(=O)NCC2CC2)CC2Cn3c(nc4ccccc43)C21 (centres undefined)	inactive	–
COc1ccc(C)cc1NC(=O)NCCCCc1ccccc1	inactive	–
Cc1ccc(N(C(=O)c2snc(C(N)=O)c2N)C(C(=O)NCC2CCCO2)c2c[nH]c3ccccc23)cc1 (centres undefined)	4.61 µM (active)	–
CC(=O)c1cc(C#N)c(SCC(=O)C(C)(C)C)nc1C	2.82 µM (active)	–
Fc1ccc(-n2c(Cc3ccccc3)nnc2SCc2nc(-c3ccc(Cl)cc3)no2)cc1	13 µM (active)	–
Cc1ccc(Sc2ccncc2S(N)(=O)=O)cc1	inactive	–
CCc1ccc(N2C(=O)CN(S(=O)(=O)CC)CC2(C)C(=O)NC2CCCCC2)cc1 (centres undefined)	inactive	–
Cc1nc2cc(C(F)(F)F)ccc2n1CCNc1nc(-c2cc(Cl)c(N)c(Cl)c2)cs1	23.1 µM (active)	–
Cc1cccc(-n2ncc3c(=O)[nH]c(SCC(=O)Nc4cc(C)on4)nc32)c1	inactive	–
COCCn1c(=O)[nH]c2cc(C(=O)NCc3cccnc3)ccc2c1=O	inactive	–
O=C(Nc1cccc(Cl)c1)c1csnn1	inactive	–
CC(C)c1cc(C(=O)N2CCOc3ccc(CN4CCC(Oc5cccnc5)CC4)cc3C2)n[nH]1	–	-19.6% [at 9.04 µM] (inactive)
CCOC(=O)Cc1csc(NC(=O)C(C)(C)C)n1	inactive	–
CC(=O)c1ccc(S(=O)(=O)N2CCC(Oc3ccc(-n4cnnn4)cc3)CC2)cc1	inactive	–
Cc1ccc(-c2cc(=O)c3ccc(Cl)cc3[nH]2)cc1	inactive	–
CCCCn1c(N)c(N(CCOC)C(=O)c2cccc(S(=O)(=O)N3CCCCC3)c2)c(=O)[nH]c1=O	inactive	–
CCN(c1ccccc1)S(=O)(=O)c1cccc(C(=O)NCc2ccccc2CN2CCOCC2)c1	20.6 µM (active)	–
Cc1cccc(-c2nc3ccccc3c(=O)n2NC(=O)Cc2ccc(Cl)cc2)c1	inactive	–
CN1C(=O)/C(=C\c2cc(Br)cs2)c2ccccc21	inactive	–
CC(OC(=O)c1cccc(S(=O)(=O)N2CCOCC2)c1)C(=O)NCC1CCCCC1 (centres undefined)	inactive	–
CCCC[C@H]1COCCS(=O)(=O)N1Cc1cccc(Cl)c1	inactive	–
COc1cc(/C=C2/C(=O)NN(c3ccc(F)cc3)C2=O)cc([N+](=O)[O-])c1O	inactive	–
CCn1nc(C(=O)NNS(=O)(=O)c2cc(/C=C/C(=O)O)cc(OC)c2OC)c2ccccc2c1=O	inactive	–
CNc1cncc(-c2ccc(NS(C)(=O)=O)cc2)n1	2.91 µM (active)	–

SMILES	Potency	activity change, negative = growth inhibition
COc1c(C)cccc1C(=O)Nc1cc(Cl)ccc1N1CCOCC1	inactive	–
Nc1nc(Nc2ccccc2)nc(NCCO)c1[N+](=O)[O-]	inactive	–
Cc1ccc(CN2CCNC(=O)C2CC(=O)NCc2csc(C(C)C)n2)cc1 (centres undefined)	inactive	–
CCOc1ccc(N(Cc2ccccc2)C(=O)c2nc(SCC)ncc2Cl)cc1	29.1 µM (active)	–
CCOc1ccc(C(C(=O)NCCOC)N(CCOC)C(=O)CCC(=O)Nc2ccccn2)cc1 (centres undefined)	inactive	–
C/C(=N\NC(=O)Cc1ccc(Cl)cc1)c1ccccn1	1.46 µM (active)	–
O=C(Nc1nnc(-c2ccc(F)cc2)s1)c1c(F)cccc1Cl	inactive	–
Oc1ccc(CN2CCN(c3ncccn3)CC2)cc1	inactive	–
COc1ccc(/C=C2\SC(=S)N(CCC(=O)Nc3cccc(C(=O)O)c3)C2=O)cc1OC	inactive	–
CNc1cc(-c2c(OC)cccc2OC)ncn1	inactive	–
O=C(O)CSCc1nc2ccccc2s1	inactive	–
NS(=O)(=O)c1cccnc1Nc1cccc(Cl)c1	inactive	–
CS(=O)(=O)N1CCc2cc(C(=O)Nc3ccccc3Br)ccc21	inactive	–
CN(c1ccccn1)c1ncnc2[nH]ncc12	inactive	–
CC1CCCN(S(=O)(=O)c2ccc(C(=O)Nc3nnc(-c4ccncc4)o3)cc2)C1 (centres undefined)	11.6 µM (active)	–
CCOC(=O)c1ccc2[nH]c3c(c2c1)CCCC3NC=O (centres undefined)	inactive	–
Cc1ccc(Cl)cc1NC(=O)NC1COc2ccccc2C1 (centres undefined)	inactive	–
Cc1ccc(C(=O)NNC(=O)CSc2nnc3ccccn23)cc1	inactive	–
C#CCOc1ccc(/C=C2/C(=O)NN(c3ccccc3)C2=O)cc1OC	inactive	–
Cc1cc(C)cc(N(CC(=O)NC2CCCC2)C(=O)CCC(=O)Nc2nccs2)c1	inactive	–
CN(CCO)S(=O)(=O)c1ccc2c(c1)C(=O)c1cc(S(=O)(=O)N(C)CCO)ccc1-2	inactive	–
C[N+]1(CC(O)COc2ccccc2)CCN(C(=O)c2ccc([N+](=O)[O-])cc2)CC1 (centres undefined)	inactive	–
COc1cccc(NC(=O)COC(=O)/C=C/c2ccco2)c1	inactive	–
COc1ccccc1N1CCN(C(=O)c2ccc(NC3=NC4CS(=O)(=O)CC4S3)cc2)CC1 (centres undefined)	inactive	–
COC1[C@H](OC(N)=O)C(O)[C@H](Oc2ccc3c(O)c(NC(=O)c4ccc(O)c(CC=C(C)C)c4)c(=O)oc3c2C)OC1(C)C (some centres undefined)	inactive	–
Cn1nc(-c2ccccc2)c(CO)c1Sc1ccccc1	inactive	–

SMILES	Potency	activity change, negative = growth inhibition
O=C(NCCc1c[nH]c2ccccc12)c1cccc(Br)c1	inactive	–
N#Cc1ccc(-c2cccs2)nc1SCc1ccc(Br)cc1	inactive	–
COc1ccc2c(c1)C(C)=CC(C)(C)N2C(=O)CNCc1ccc2c(c1)OCO2	20.6 µM (active)	–
COc1ccc(CNC(=O)CC2Oc3ccc(C)cc3NC2=O)cc1 (centres undefined)	inactive	–
Cc1nc2nc(SCC(=O)NCc3ccco3)nn2c(C)c1Cc1ccccc1	inactive	–
O=C(CSc1nc(Nc2ccccc2)nc(N2CCOCC2)n1)Nc1cc(Cl)ccc1O	25.9 µM (active)	–
NC(=O)C(=O)N/N=C/c1ccc([N+](=O)[O-])o1	10.6 µM (active)	–
O=C(Nc1cccc(F)c1)c1coc(=O)c(Br)c1	1.3 µM (active)	–
Cc1ccc(C)c(N2CCN(C(=O)Cc3c(C(=O)O)c(C)cn3C)CC2)c1	inactive	–
C#CCOCCOCCOCCNc1nc(N2CCN(C(=O)CCCCCCCCCCNC(=O)[C@H](CCCCN)n3cc(C)nn3)CC2)nc(N2CCN(C(=O)CCCCCCCCCCNC(=O)[C@H](CO)n3cc(CCCSC)nn3)CC2)n1	14.6 µM (active)	–
Cc1ccn2c(-c3csc(Nc4ccc(C(=O)O)cc4)n3)c(C)nc2c1	inactive	–
N#C/C(=C\c1cccc(F)c1)c1nc(-c2cc3c(ccc4ccccc43)oc2=O)cs1	inactive	–
Cc1nn(C)c(C)c1S(=O)(=O)N1CCc2ccccc21	inactive	–
COCC(=O)Nc1c(C(=O)N2CCCC2)oc2ccccc12	inactive	–
COc1cccc(/C=N/NC(=O)c2[nH]nc3c2CCc2ccccc2-3)c1O	2.31 µM (active)	–
COc1ccc(NC(=O)CC2C(=O)OCC3CCCCN32)cc1Cl (centres undefined)	inactive	–
Cc1cccc(NC(=O)c2cccc(S(=O)(=O)N3CCCC3)c2)n1	inactive	–
C=C1C(=O)OC2C1CCC(C)=CCCC1(C)OC21 (centres undefined)	1.64 µM (active)	–
Cc1ccc(Cn2cc(CCC(=O)NCc3ccc(OC(C)C)cc3)c3ccccc32)cc1	23.1 µM (active)	–
COc1ccccc1C(=O)NC(=O)COC(=O)c1ccco1	inactive	–
CCN(CC)S(=O)(=O)c1ccc(NC(=O)CN(c2cccc(F)c2)S(C)(=O)=O)cc1	inactive	–
Cc1ccccc1OC/C(O)=C(\C#N)c1nc2ccccc2[nH]1	inactive	–
Cc1cnc(NC(=O)Cn2cnc3c2c(=O)n(C)c(=O)n3C)s1	inactive	–
COc1ccc([C@H]2N[C@]3(CCCN(CC4CCCCC4)C3=O)[C@H]3C(=O)N(C)C(=O)[C@@H]23)cc1	inactive	–
CCCCn1nc(C(=O)OCC(=O)Nc2sccc2C(N)=O)c2ccccc2c1=O	inactive	–
O=C(NNC(=S)Nc1ccc(F)cc1)[C@H]1C[C@@H]1c1ccccc1	inactive	–

SMILES	Potency	activity change, negative = growth inhibition
CCN1/C(=C/c2ccc3ccc(C)cc3[n+]2CC)Sc2ccccc21	2.06 µM (active)	–
Brc1nc2ncnc(NCc3ccco3)c2[nH]1	inactive	–
CCOC(=O)C1=CCC2C(=O)N(Cc3ccccc3)C(=O)C12 (centres undefined)	inactive	–
CCOc1ccc(NC(=O)C2CCN(S(=O)(=O)c3cc(-c4noc(C)n4)ccc3C)CC2)cc1	inactive	–
Cc1nnnn1/C(=C\c1ccccc1)C(=O)OCC(=O)N1CC2(C)CC1CC(C)(C)C2 (centres undefined)	13 µM (active)	–
CNc1nc(Nc2ccc(C)c(Cl)c2)nc(N)c1[N+](=O)[O-]	inactive	–
CCOC(=O)C(Cc1ccccc1)NC(=O)CCC(=O)c1ccc(OC)cc1 (centres undefined)	inactive	–
COc1ccc(/C(N)=N/OC(=O)Cc2ccccc2)cc1	inactive	–
COc1ccc(OC)c(CNC(=O)C2CCCN(c3nc4ccccc4o3)C2)c1 (centres undefined)	inactive	–
Cc1ccc(-c2c(N)nc3ncccn23)cc1	inactive	–
COc1cccc(-n2c(SCC(=O)c3c[nH]c4ccccc34)nc3ccccc3c2=O)c1	20.6 µM (active)	–
CCC(=O)c1ccc(OCC(=O)Nc2ccc3nc(C)sc3c2)cc1	16.4 µM (active)	–
CN1CCN(Cc2nc3cc(NC(=O)COc4ccc([N+](=O)[O-])cc4)ccc3n2C)CC1	inactive	–
N#CCc1ccc(NC(=O)c2ccccc2C(=O)Nc2ccc(CC#N)cc2)cc1	inactive	–
COc1ccc(NC(C)=O)cc1NC(=O)CN1CCN(C2c3ccccc3-c3ccccc32)CC1	inactive	–
COc1ccc(C2CC(c3cccs3)=NN2C(=O)COC(=O)c2cc3ccccc3cc2O)cc1OC (centres undefined)	inactive	–
O=C(NCc1ccc(Cl)cc1)C1CCN(S(=O)(=O)c2cccs2)CC1	11.6 µM (active)	–
CCCCN1C(=O)CCC(C(=O)O)C1c1ccc(OC)cc1 (centres undefined)	inactive	–
COc1ccc(N2CCN(c3nc(-c4ccccc4F)nc4ccccc34)CC2)cc1	20.6 µM (active)	–
O=c1[nH]c(-c2ccccc2)c(-c2ccccc2)[nH]1	inactive	–
O=C(c1ccc(CSc2ccccc2)cc1)N1CCCCCC1	inactive	–
COc1ccc(CNC(=O)COC(=O)CCS(=O)(=O)c2ccc(C)cc2)cc1OC	inactive	–
Oc1cc2c(cc1O)CN(C(=S)NCCc1ccc(Cl)cc1)CCC2	13.3 µM (active) and 7.08 µM (active)	–
O=S(=O)(c1ccccc1)c1nc(-c2ccccc2)oc1NCCCN1CCOCC1	inactive	–
COc1ccc(OC)c(CN2C(=O)CCC2(C)c2nnnn2Cc2ccccc2)c1 (centres undefined)	inactive	–
O=C(c1ccc(S(=O)(=O)c2ccccc2)cc1)N1CCCCCC1	inactive	–
